SMILES strings stand for the structures. Several values for one entry are separate records, joined by “and”; a condition that tells them apart may be missing. Equal values may be shown once. A number with no mark means an inactive call. Results filed as inconclusive are left out. Activity calls are given as the source filed them. Unless noted, calls come from the whole dose curve; as a rule, active = well fitted curve in the direction sought with a large enough effect; inconclusive = small, poorly fitted or top-dose-only effect, or another doubt; inactive = no such curve, though single readings can be large; an effect the other way counts as inactive or inconclusive. Bounds are passed on as bounds.

Consider eight molecules from PubChem BioAssay (NCATS).

Experiment [1] in a line: Cell Viability - BJ (AID 421; calls by dose curve;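 note: potency is the fitted concentration of half-maximal effect; cells exposed to compound for 40 hours at 37 °C before readout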). The following applies: BJ fibroblast viability, qHTS. An outline of the steps: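 Normal human BJ foreskin fibroblasts, 1500/well in complete medium, treated 40 hr at 37 °C. Cellular ATP by CellTiter-Glo luminescence; normalized to DMSO and 100 uM tamoxifen, AC50 from Hill fit.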
Experiment [2] in a line: Cell Viability - MRC5 (AID 434; calls by dose curve;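 note: potency is the fitted concentration of half-maximal effect; potency reflects cytotoxicity seen as loss of intracellular ATP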). The following applies: MRC5 lung fibroblast viability, qHTS. In a few lines: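 ATP luminescence read-out (CellTiter-Glo, 20 min RT) after 40 hr, 37 °C compound exposure of 1500 MRC5 cells/well. Data normalized to DMSO (basal) and 100 uM tamoxifen (100% inhibition); AC50 from standard Hill equation.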
For orientation: In qHTS, concentration-response curves come from the screen itself.

Experiment [3] can be described thus: Cell Viability - SK-N-SH (AID 435; calls by dose curve;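 note: potency is the fitted concentration of half-maximal effect; compound exposure lasted 40 h at 37 °C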). The following applies: SK-N-SH neuroblastoma cell viability qHTS. An outline of the steps:
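SK-N-SH human neuroblastoma cells (1500/well) were exposed to compounds in complete medium for 40 h at 37 °C, and intracellular ATP was then measured by CellTiter-Glo luminescence. AC50 was taken from Hill fits, normalized to DMSO and 100 uM tamoxifen.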

Experiment [4] is described as follows: Cell Viability - NIH 3T3 (AID 541).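 For activity change, negative = cytotoxicity: plate controls were DMSO alone for no effect and tamoxifen positive control for full effect.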 Note: nearly all actives have a fitted effect of over 25% in size. Note: potency is the fitted concentration of half-maximal effect. The following applies: NIH 3T3 cell viability, qHTS; activity change, negative = cytotoxicity: at 92.2 µM (top of the series). An outline of the steps: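 Intracellular ATP (CellTiter-Glo luminescence, 20 min at room temperature) measured after 40 hr compound exposure at 37 °C of 1000 NIH 3T3 mouse fibroblasts/well in complete medium; AC50 derived by Hill-equation modelling of qHTS concentration-response curves.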

The nature of experiment [5]: Cell Viability - HUV-EC-C (AID 542). Note: % is set by controls: 0 for no effect and ±100 for the full control effect; nearly all actives have a fitted effect of over 35% in size. The following applies: HUV-EC-C endothelial cell viability, qHTS; series mostly up to 92.2 µM. In a few lines: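 CellTiter-Glo luminescence measured ATP loss in HUV-EC-C cells (1000/well) after 40 hr compound exposure at 37 °C, in complete culture medium. Concentration-response data were Hill-fitted to give AC50.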
A short description of experiment [6]: Cell Viability - Mesenchymal (AID 546).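 Note: cells exposed to compound for 40 hours before reading.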 Note: potency is the fitted concentration of half-maximal effect. The following applies: mesenchymal cells viability, qHTS; activity change, negative = cytotoxicity: at 91.7 µM (top of the series). In a few lines: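 Human renal mesenchymal cells (glomerulus-derived), 1000 cells/well, 5 hr 37 °C pre-incubation; compound 40 hr, 37 °C; CellTiter-Glo, 20 min RT; luminescence; AC50 via Hill equation.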

The nature of experiment [7]: Cellular Toxicity (caspase-3) HepG2 (AID 654).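 Note: cells exposed to compound for 16 hours before reading; 0% = DMSO alone and 100% = caspase signal from 100 µM tamoxifen.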 The following applies: HepG2 caspase-3 activation, luminescence, 0% = DMSO only, 100% = tamoxifen; series mostly up to 92.2 µM. In a few lines:
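Caspase 3/7 activation is measured as a luminescence increase (aminoluciferin substrate) after 16 h compound exposure of human hepatocarcinoma HepG2 cells. AC50 values are Hill fits, scaled between DMSO baseline and 100 uM tamoxifen stimulation.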

A short description of experiment [8]: Cellular Toxicity (caspase-3) HUV-EC-C (AID 656). The following applies: HUV-EC-C cells, caspase-3 activation (apoptosis), vehicle = 0, 100 µM tamoxifen = 100%; series mostly up to 92.2 µM. In a few lines: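 HUV-EC-C endothelial cells, 1000/well, were pre-incubated 5 hr at 37°C, then exposed to compounds for 16 hr at 37°C. Caspase-Glo 3/7 luminescence was read after 20 min at room temperature. AC50 came from Hill fits, normalized to DMSO and 100 uM tamoxifen.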

Experiment [9] in a line: Cellular Toxicity (caspase-3) SHSY5Y (AID 657). The following applies: SH-SY5Y caspase-3 activation, DMSO zero, 10 µM staurosporine = 100%; series mostly up to 91.7 µM. In a few lines:
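SH-SY5Y human neuroblastoma cells (1500/well) were treated with compounds for 16 h at 37 °C, then Caspase-Glo 3/7 luminescence was read after 1 h at room temperature. Data normalized to DMSO and 10 uM staurosporine; AC50 from Hill fits.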

Experiment [10] can be described thus: qHTS Assay for Identification of Small Molecule Inducers of Hypoxia Response (AID 2120; active = well fitted curve in the direction sought with a large enough effect in the signal ratio, with a control signal flat, not every such curve was filed as active; the % refers to the signal ratio; note: 0% is about no effect). The following applies: hypoxia response reporter cells, beta-lactamase ratio readout; series mostly up to 104 µM. In a few lines:
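Reporter induction read as the CCF4 blue/green (460nm/530nm) emission ratio after 2.5 h dye loading at room temperature. ME-180 HRE-beta-lactamase cells received titrated compounds for 17 h at 37 degrees Celsius; AC50 values derived.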

Experiment [11] deals with Peroxisome proliferator-activated receptor gamma (Homo sapiens) (UniProt P37231). Kind of experiment: qHTS assay for small molecule agonists of peroxisome proliferator-activated receptor gamma signaling (AID 588536; active = well fitted curve in the direction sought with a large enough effect in the signal ratio, with a control signal flat, not every such curve was filed as active; the % refers to the signal ratio;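 note: 0% = DMSO basal wells and 100% = rosiglitazone at 2 µM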). The following applies: HEK293 PPARg-UAS-bla, beta-lactamase ratio, 16 h, percent of rosiglitazone response, DMSO as zero; series mostly up to 76.7 µM. In a few lines:
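Cells were plated and held 6–6.5 h at 37 C, then compounds were added as a titration series. After a further 16 h, CCF4 dye was loaded for 2 h at room temperature and emission at 460/530 nm recorded.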

Experiment [12] deals with Thyroid hormone receptor beta (Homo sapiens) (UniProt P10828). The experiment in a line: qHTS assay for small molecule agonists of thyroid hormone receptor beta signaling (AID 588545; calls by dose curve;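 note: 0% = DMSO only and 100% = 10 nM T3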). The following applies: TR-UAS-bla GripTite HEK 293, beta-lactamase ratio, agonist mode, 18 h, percent of T3 response, DMSO as zero; series mostly up to 76.7 µM. In a few lines: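 Beta-lactamase reporter activity under TR response element control is measured in HEK 293 cells after 18 hrs compound exposure. Signal is ratiometric CCF4 fluorescence, 460/530 nm.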
Thyroid hormone receptor beta (Homo sapiens), sequence (P10828 whole entry, looked up): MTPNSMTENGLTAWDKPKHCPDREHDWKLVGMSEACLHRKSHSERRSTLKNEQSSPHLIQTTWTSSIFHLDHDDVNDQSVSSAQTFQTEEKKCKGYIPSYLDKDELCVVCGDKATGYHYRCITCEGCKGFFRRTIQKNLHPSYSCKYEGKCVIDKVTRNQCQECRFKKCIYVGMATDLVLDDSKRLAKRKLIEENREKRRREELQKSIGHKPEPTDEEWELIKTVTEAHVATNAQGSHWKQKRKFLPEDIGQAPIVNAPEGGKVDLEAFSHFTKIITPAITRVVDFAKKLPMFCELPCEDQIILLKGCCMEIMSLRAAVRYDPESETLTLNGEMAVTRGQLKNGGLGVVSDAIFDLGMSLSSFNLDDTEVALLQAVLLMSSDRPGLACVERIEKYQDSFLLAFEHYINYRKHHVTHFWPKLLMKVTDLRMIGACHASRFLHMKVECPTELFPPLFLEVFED

Experiment [13] has the same target. Kind of experiment: qHTS assay for small molecule antagonists of thyroid hormone receptor beta signaling (AID 588547; active = well fitted inhibition curve with a large enough effect in the signal ratio, with a control signal flat, not every such curve was filed as active; the % refers to the signal ratio;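 note: cells stimulated with 0.4 nM T3 agonist during compound exposure; % is set by controls: 0 for no effect and ±100 for the full control effect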). The following applies: TR-UAS-bla HEK293, beta-lactamase ratio, antagonist mode, 18 h. An outline of the steps: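 TR-UAS-bla GripTite HEK293 cells in 2% charcoal/dextran FBS medium; compounds 0.59 nM to 92 uM with T3 at 0.4nM final, 18 h at 37 C. Beta-lactamase read by CCF4 fluorescence (460/530 nm); Hill fits gave IC50 and efficacy.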

The target of experiment [14] is Voltage-gated inwardly rectifying potassium channel KCNH2 (Homo sapiens) (UniProt Q12809). Kind of experiment: qHTS Assay for Small Molecule Inhibitors of the Human hERG Channel Activity (AID 588834).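 Note: top concentration of the series differs between compounds; % is set by controls: 0 for no effect and ±100 for the full control effect; lower thallium flux fluorescence means stronger hERG block; nearly all actives have a fitted effect of over 50% in size.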 The following applies: U2OS BacMam hERG, FluxOR thallium flux fluorescence; series mostly up to 92.2 µM. In a few lines:
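In hERG-transduced U2OS cells, dye-loaded for 1 hr at room temperature in dark, test compounds incubated 10 min at 37 °C before thallium stimulation. AC50 values derived by Hill modelling of concentration-response.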

In experiment [15] the test system is C2A. Kind of experiment: qHTS profiling for inhibitors of Plasmodium falciparum proliferation (AID 504749). Note: nearly all actives have a fitted effect of over 60% in size. Note: potency is the fitted concentration of half-maximal effect. The following applies: P. falciparum in erythrocytes, SYBR Green DNA, 72 h; series mostly up to 28.7 µM. An outline of the steps: (§1)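 Each compound contacts P. falciparum-infected red blood cells for 72 h at 37 C; lysis buffer (Tris, EDTA, saponin, Triton X, SYBR Green I) is added and fluorescence measured next morning; values normalized to controls.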

Experiment [16] has as its system CP237. Described as above. The following applies: P. falciparum in erythrocytes, SYBR Green DNA, 72 h; series mostly up to 28.7 µM. In a few lines: as §1
For experiment [17], the system named is CP260. Described as above. The following applies: P. falciparum in erythrocytes, SYBR Green DNA, 72 h; series mostly up to 28.7 µM. An outline of the steps: as §1
Experiment [18] deals with Dd2. The experiment is described as above. The following applies: P. falciparum in erythrocytes, SYBR Green DNA, 72 h; series mostly up to 28.7 µM. An outline of the steps: as §1
The subject of experiment [19] is SC27B. The experiment is described as above. The following applies: P. falciparum in erythrocytes, SYBR Green DNA, 72 h; series mostly up to 28.7 µM. An outline of the steps: as §1
The target of experiment [20] is Nuclear receptor subfamily 1 group I member 2 (Rattus norvegicus) (UniProt Q9R1A7). The experiment in a line: qHTS assay for small molecule activators of the rat pregnane X receptor (rPXR) signaling pathway (AID 651751; call rule not given here; note: 0% is about no effect). The following applies: rPXR reporter cells, luciferase (One-Glo), 24 h.
Nuclear receptor subfamily 1 group I member 2 (Rattus norvegicus), sequence (Q9R1A7 whole entry, looked up): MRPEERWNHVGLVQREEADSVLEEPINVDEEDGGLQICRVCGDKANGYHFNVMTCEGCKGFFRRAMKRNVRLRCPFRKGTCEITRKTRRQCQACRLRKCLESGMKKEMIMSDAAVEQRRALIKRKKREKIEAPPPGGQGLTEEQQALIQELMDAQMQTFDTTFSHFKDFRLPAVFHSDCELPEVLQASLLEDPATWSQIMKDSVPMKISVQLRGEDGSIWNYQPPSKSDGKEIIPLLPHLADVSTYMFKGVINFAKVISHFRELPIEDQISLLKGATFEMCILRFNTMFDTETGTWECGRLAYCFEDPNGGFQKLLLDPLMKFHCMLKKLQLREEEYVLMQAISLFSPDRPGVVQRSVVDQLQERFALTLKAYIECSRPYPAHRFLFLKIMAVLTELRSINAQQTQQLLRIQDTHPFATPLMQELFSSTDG

Voltage-gated inwardly rectifying potassium channel KCNH2 (Homo sapiens), sequence (Q12809 whole entry, looked up): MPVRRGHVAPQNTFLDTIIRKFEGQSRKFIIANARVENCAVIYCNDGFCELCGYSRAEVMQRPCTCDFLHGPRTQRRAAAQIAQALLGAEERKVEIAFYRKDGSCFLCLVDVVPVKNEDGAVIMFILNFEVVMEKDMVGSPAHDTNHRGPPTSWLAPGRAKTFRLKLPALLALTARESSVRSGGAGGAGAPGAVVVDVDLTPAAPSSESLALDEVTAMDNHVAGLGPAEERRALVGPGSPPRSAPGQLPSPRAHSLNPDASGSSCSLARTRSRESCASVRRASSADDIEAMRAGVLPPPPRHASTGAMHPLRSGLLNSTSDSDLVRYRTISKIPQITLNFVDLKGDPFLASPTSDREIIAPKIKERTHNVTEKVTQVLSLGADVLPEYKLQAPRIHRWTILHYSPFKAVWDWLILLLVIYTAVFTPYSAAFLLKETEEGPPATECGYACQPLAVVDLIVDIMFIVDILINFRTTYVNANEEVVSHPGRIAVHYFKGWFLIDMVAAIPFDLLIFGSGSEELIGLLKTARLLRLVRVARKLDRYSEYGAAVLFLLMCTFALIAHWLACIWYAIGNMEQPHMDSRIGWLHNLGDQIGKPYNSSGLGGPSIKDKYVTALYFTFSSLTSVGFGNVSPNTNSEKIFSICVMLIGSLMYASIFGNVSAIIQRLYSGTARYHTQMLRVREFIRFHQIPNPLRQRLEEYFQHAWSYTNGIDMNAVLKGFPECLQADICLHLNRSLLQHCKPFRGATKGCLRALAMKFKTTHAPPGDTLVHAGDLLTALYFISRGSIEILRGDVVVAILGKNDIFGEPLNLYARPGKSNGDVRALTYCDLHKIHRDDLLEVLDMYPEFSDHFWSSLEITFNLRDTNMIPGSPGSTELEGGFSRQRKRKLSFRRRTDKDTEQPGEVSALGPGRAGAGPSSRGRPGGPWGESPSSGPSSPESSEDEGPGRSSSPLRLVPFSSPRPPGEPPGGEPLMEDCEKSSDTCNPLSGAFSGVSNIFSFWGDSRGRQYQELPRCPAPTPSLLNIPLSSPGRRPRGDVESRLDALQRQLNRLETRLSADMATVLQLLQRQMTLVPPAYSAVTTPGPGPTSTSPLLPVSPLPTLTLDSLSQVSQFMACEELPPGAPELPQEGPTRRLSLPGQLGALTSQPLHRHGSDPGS
Peroxisome proliferator-activated receptor gamma (Homo sapiens), sequence (P37231 whole entry, looked up): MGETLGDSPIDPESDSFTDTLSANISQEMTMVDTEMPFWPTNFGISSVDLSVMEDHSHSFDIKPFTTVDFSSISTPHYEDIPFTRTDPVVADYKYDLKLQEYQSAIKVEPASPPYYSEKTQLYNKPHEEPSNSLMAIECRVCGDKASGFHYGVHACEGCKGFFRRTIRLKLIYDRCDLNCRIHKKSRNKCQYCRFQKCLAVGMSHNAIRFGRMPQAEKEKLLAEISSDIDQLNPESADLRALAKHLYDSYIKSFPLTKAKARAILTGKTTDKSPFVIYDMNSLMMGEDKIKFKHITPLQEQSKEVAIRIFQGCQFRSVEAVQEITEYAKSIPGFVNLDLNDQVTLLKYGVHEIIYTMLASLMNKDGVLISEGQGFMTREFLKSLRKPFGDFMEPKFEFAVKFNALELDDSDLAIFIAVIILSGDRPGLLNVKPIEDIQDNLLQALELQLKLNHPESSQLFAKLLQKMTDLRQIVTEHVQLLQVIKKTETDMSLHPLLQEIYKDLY

Turning to `C/C=C\c1ccc(OC)cc1`, the Potency in experiment [1], in [2] and in [3] was above 92 µM in each case. For the same molecule, the Potency result in experiment [4], in experiment [14], in experiment [15], in experiment [16], in [17] and in experiment [18] was “inactive” each time. Moreover, the Potency entry in experiment [19] is “inactive”. Further, the call in [5], in experiment [7], in experiment [8], in [9], in [10] and in [11] was inactive. In addition, the result in experiment [12] was inactive. Besides, in [6], the activity change, negative = cytotoxicity was -1.47%. Also, the activity change % (negative = inhibition) in [13] was 20.9%. Besides, the max response in [20] was 5.64%.
As for `Cc1cccc([N+](=O)[O-])c1C`, the Potency in experiment [1], in [2] and in experiment [3] was above 92 µM in each case. The Potency result in [4] and in [14] was “inactive” throughout. Further, the call in experiment [5], in [7], in experiment [8], in [9], in [10] and in experiment [11] was inactive. In addition, the outcome in experiment [12] was inactive. The activity change, negative = cytotoxicity in experiment [6] is 1.97%. Moreover, the activity change % (negative = inhibition) in experiment [13] is -0.0299% and -1.89%. Further, the max response in experiment [20] is 1.82% and -0.351%.
Regarding `CN1CC[C@H](CN2c3ccccc3Sc3ccccc32)C1`, the Potency in [15] was 10 µM (active); in experiment [16], 6.31 µM (active); in [17], 11.2 µM (active); in [18] it was 3.55 µM (active); in [19], 11.2 µM (active).
As for `O[C@@H]([C@H](O)[C@@H](O)CBr)[C@@H](O)CBr`, the Potency in experiment [1], in experiment [2] and in [3] was above 92 µM each time. In addition, the Potency entry in experiment [4] and in experiment [14] was “inactive” each time. Besides, the outcome in [5], in [7], in experiment [8], in experiment [9], in experiment [10] and in experiment [11] was inactive. Moreover, the result in experiment [12] was inactive. For the same molecule, the activity change, negative = cytotoxicity in experiment [6] was 7.81%. The activity change % (negative = inhibition) in experiment [13] was -6.77%. Further, in experiment [20], the max response is 0.919%.
On to `CC1(C)CC(N=C=O)CC(C)(CN=C=O)C1` (stereo not drawn), for which the Potency in experiment [1], in experiment [2] and in experiment [3] was above 92 µM each time. Besides, the Potency entry in experiment [4] and in [14] was “inactive” throughout. Further, the call in experiment [5], in [7], in [8], in [9], in experiment [10] and in experiment [11] was inactive. For the same molecule, in [12], the result was inactive. For the same molecule, in experiment [6], the activity change, negative = cytotoxicity was 8.39%. In addition, in [13], the activity change % (negative = inhibition) was 2.27% and 3.24%. Also, the max response in experiment [20] was 1.05% and -0.823%.
As to `CCC(O)OC(O)CC` (stereo not drawn), the Potency in experiment [1], in experiment [2] and in [3] was above 92 µM each time. Moreover, the Potency entry in experiment [4] and in experiment [14] was “inactive” each time. In addition, the molecule was called inactive in experiment [5], in experiment [7], in experiment [8], in [9], in experiment [10] and in [11]. Moreover, in [12], the result was inactive. The activity change, negative = cytotoxicity in experiment [6] is 7.91% and -0.346%. In addition, the activity change % (negative = inhibition) in [13] is -5.47% [middle of 4 runs]. For the same molecule, in experiment [20], the max response is -0.225% [middle of 4 runs].
As to `O=C1c2ccccc2C(=O)C1c1ccc2ccccc2n1`, the Potency is 33.1 µM (active) in experiment [1], 30.1 µM (active) in experiment [2] and 34 µM (active) in experiment [3]. The activity change, negative = cytotoxicity was -106% (active) in experiment [4] and -33.6% in [6]. In addition, the molecule was called inactive in experiment [5], in experiment [7], in [8], in experiment [9], in experiment [10] and in [11]. Besides, the outcome in [12] was inactive. In addition, the activity change % (negative = inhibition) in [13] was -15.6%. In addition, in [14], the Potency result was “inactive”.
Consider `NC1=NC(S)C2N=CN=C2N1` (stereo not drawn), for which the Potency in experiment [1] is 0.218 µM (active); in [2], above 92 µM; in experiment [3] it was 0.182 µM (active); in [4], 0.158 µM (active); in [6] it was 0.251 µM (active). The outcome in experiment [5], in [7], in experiment [8], in experiment [9], in experiment [10] and in experiment [12] was inactive. Moreover, in [13], the activity change % (negative = inhibition) is 18.1%. Further, the Potency result in [14], in experiment [15], in [16], in experiment [17], in experiment [18] and in experiment [19] was “inactive” throughout. Further, the max response in [20] is -3.62%.
